Source: PubChem
Hits are enriched below; roughly 1.1% of the tested compounds scored in any of these assays.
AmpC inh no detg: inhibitors of E. coli AmpC beta-lactamase without detergent; P00811; AID 485341; AmpC nitrocefin hydrolysis, absorbance 480 nm, 0.0001% Triton; 330,000 compounds, 0.52% hits; Potency, µM (highest dose often 57.1 µM), without a hit: at the top dose activity change, negative = inhibition, most hits filed as inhibitors;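 note: plate controls were no compound for no effect and no enzyme for full effect; nearly all actives have a fitted effect of over 20% in size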
Target sequence (P00811 whole entry, looked up): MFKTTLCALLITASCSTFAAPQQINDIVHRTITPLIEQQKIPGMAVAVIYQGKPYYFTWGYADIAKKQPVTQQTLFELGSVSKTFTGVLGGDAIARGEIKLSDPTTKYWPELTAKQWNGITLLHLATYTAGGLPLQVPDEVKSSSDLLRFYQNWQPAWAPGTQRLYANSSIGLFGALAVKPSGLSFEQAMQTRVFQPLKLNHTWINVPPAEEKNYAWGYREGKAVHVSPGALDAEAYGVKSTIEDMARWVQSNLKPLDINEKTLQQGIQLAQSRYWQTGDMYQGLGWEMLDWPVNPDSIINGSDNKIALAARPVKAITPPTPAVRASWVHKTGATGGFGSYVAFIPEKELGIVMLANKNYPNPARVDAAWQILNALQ
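AmpC (5.3 nM in the dispensed reagent) in 20 mM phosphate pH 7.0 with 0.01% (detergent screen) or 0.0001% Triton X-100 was preincubated with compounds for 15 min at room temperature. Nitrocefin was then added from an 800 uM solution, and hydrolysis was followed at 480 nm.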
AmpC inh detg: blocks E. coli AmpC beta-lactamase in detergent assay | AmpC hydrolysis of nitrocefin, absorbance 480 nm, 0.01% Triton | Potency, µM (highest dose often 114 µM), inactives show top-dose activity change, negative = inhibition, most hits filed as inhibitors | 370,000 compounds, 0.041% hits | AID 485294;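 note: 0% = no-compound wells and -100% = no-enzyme wells; nearly all actives have a fitted effect of over 25% in size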
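AmpC (5.3 nM in the dispensed reagent) in 20 mM phosphate pH 7.0 with 0.01% (detergent screen) or 0.0001% Triton X-100 was preincubated with compounds for 15 min at room temperature. Nitrocefin was then added from an 800 uM solution, and hydrolysis was followed at 480 nm.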
Vaccinia Venus: vaccinia inhibition (Venus reporter). Vaccinia virus Venus reporter expression, fluorescence. Potency, µM (highest dose often 36.5 µM), inactives show top-dose activity change, negative = inhibition, most hits filed as inhibitors. 330,000 compounds, 0.46% hits. AID 720580; calls by dose curve; tested in A549 cells; note: nearly all actives have a fitted effect of over 30% in size
Vaccinia mCherry: inhibitors of vaccinia virus infection (mCherry reporter signal); Vaccinia virus mCherry reporter infection, fluorescence; Potency, µM (series often up to 36.5 µM), inactives show at the highest dose activity change, negative = inhibition, hits mostly inhibitors; 310,000 compounds, 0.63% hits; AID 720579; calls by dose curve; tested in A549 cells; note: nearly all actives have a fitted effect of over 35% in size
The depositor's hits bear a star; i = inactive; u = inconclusive; x = not tested or not shown; ! = a repeat was not active; [ ] = another dose, or the depositor's remark. Unless noted, calls come from the whole dose curve; as a rule, active = well fitted curve in the direction sought with a large enough effect; inconclusive = small, poorly fitted or top-dose-only effect, or another doubt; inactive = no such curve, though single readings can be large; an effect the other way counts as inactive or inconclusive. Unless noted, % is set by controls: 0 for no effect and ±100 for the full control effect; potency is the fitted concentration of half-maximal effect.

SMILES | AmpC inh no detg | AmpC inh detg | Vaccinia Venus | Vaccinia mCherry
O=C(CCN1CCN(C(c2ccccc2)c2ccccc2)CC1)N/N=C/c1ccc(O)cc1O | -33.3% | u | u | 20µM*
Cc1cccc2cc(CNCCCN3CCCC3=O)c(N3CCN4CCCC4C3)nc12 (stereo unspecified) | x | x | -18.8% | i
CCN(CC)CCNCC1C(=O)O[C@@H]2C[C@@]3(C)CCC[C@H](C)C3=C[C@H]12 (stereo partly specified) | 2.5% | -0.8% | 10µM* | 4.47µM*
CCCCn1nc2cc(C(=O)NCc3ccc4c(c3)OCO4)ccc2c1OCC | 0.316µM* | 3.2% | -19.4% | i
Cc1onc(-c2ccccc2)c1C(=O)NCCN1Cc2ccccc2OC(c2ccsc2)C1 (stereo unspecified) | x | x | -8.6% | -1.1%
Cn1c(=O)c2c(SCc3c(F)cccc3Cl)nc(CC(C)(C)C)nc2n(C)c1=O | 3.55µM* | -3.5% | -4.9% | -6.6%
Nc1ncn([C@@H]2O[C@H](CO)[C@@H](O)[C@H]2O)c(=O)n1 | -7.0% | u | 6.31µM* | 2.82µM*!
Cc1cccc(C(=O)N2CCCC(Nc3ccc(C)c(C)c3)C2)n1 (stereo unspecified) | 76.2% | -2.6% | x | x
O=C1CC(c2ccc(O)cc2)Oc2cc(O)cc(O)c21 (stereo unspecified) | -29.7% | -19.9% | -20.4% | -12.4%
COc1ccccc1NC(c1cccnc1)c1ccc2cccnc2c1O (stereo unspecified) | -22.6% | u | -10.1% | -29.4%
SCc1nc2ccccc2[nH]1 | x | x | -10.7% | -21.8%
Cc1cc(O)cc2c1O[C@](C)(CCC(=O)O)CC2 | x | x | -14.0% | i
Cc1c(C(=O)NCc2ccccc2Cl)sc2ncnc(NCC3CCCO3)c12 (stereo unspecified) | x | x | 13.2% | -7.0%
O=C(C[C@H]1C[C@H](C(=O)N2CCOCC2)[C@@]2(CCC3CCCC3)c3[nH]c4cc(-c5ccco5)ccc4c3CCN2C1=O)NCCN1CCOCC1 | 259.3% | x | u | u
CC(C)N(C(=O)[C@H]1C[C@H](CC(=O)NCc2cccc(C(F)(F)F)c2)C(=O)N2CCc3c([nH]c4ccc(Cl)cc34)[C@]12C)C(C)C | -16.3% | x | 11.2µM* | u
CC(C)(C)NC(=O)C[C@H]1C[C@H](C(=O)N2CCOCC2)[C@@]2(CCC3CCCC3)c3[nH]c4cc(-c5ccco5)ccc4c3CCN2C1=O | 183.0% | x | 10µM* | u
O=C(C[n+]1ccccc1Br)c1ccc(-c2ccccc2)cc1 | x | x | -13.3% | -15.4%
CC(=O)Oc1ccc2ccc(=O)oc2c1 | -2.6% | 7.6% | 0.0025µM* | 100µM*
Cc1cccc2nc(-c3ccccn3)c(Nc3ccccc3)n12 | x | 20.5% | u | u
O=C(C1CCCCC1)N1CCOc2ccc(CN3CCN(Cc4ccccn4)CC3)cc2C1 | x | x | 6.2% | -9.0%
O=C(NCC1(N2CCOCC2)CCCCCC1)c1cnn(-c2nccc(-c3ccco3)n2)c1C1CC1 | x | x | -1.6% | -7.7%
O=C(CSCc1cccc(CSCC(=O)Nc2ccc3ccccc3c2)n1)Nc1ccc2ccccc2c1 | -50.3% | u | 11.2µM* | 11.2µM*
C/C(=N\Nc1nc2ccccc2s1)c1cccs1 | -1.9% | 10.1% | -20.5% | -22.6%
Cc1cccc(CNC(=O)c2cnn(-c3nccc(-c4cc5ccccc5o4)n3)c2C2CC2)n1 | x | x | -10.5% | -20.7%
CSc1ncccc1C(=O)N1CCOc2ccc(C(C)(O)CCn3cccn3)cc2C1 (stereo unspecified) | x | x | -1.3% | i
SMILES | AmpC inh no detg | AmpC inh detg | Vaccinia Venus | Vaccinia mCherry
Oc1c(C(Nc2ccccn2)c2ccccc2F)ccc2cccnc12 (stereo unspecified) | x | 0.5% | -2.3%[7.34 µM] | -5.5%[7.34 µM]
CC(O)(COc1ccccc1)c1ccc2c(c1)CN(Cc1ccc3nsnc3c1)CCO2 (stereo unspecified) | x | x | 5.6% | -11.6%
CCCC(=O)N(c1ccc2oc(=O)sc2c1)S(=O)(=O)c1ccccc1 | 10µM* | u | -23.4% | x
CCCCSc1nnc([C@@H]2CCCN2C(=O)OC(C)(C)C)o1 | 64.2% | 31.6µM* | 0.0% | x
Cc1ccc(NC(=O)CSc2nnc(-c3ccccc3)n2C)cc1 | x | x | -13.7% | -10.5%
COc1ccc(C(=O)N/N=C/c2ccc(OC(=O)c3cccc4ccccc34)c([N+](=O)[O-])c2)cc1 | 28.2µM* | -8.1% | -14.6% | i
O=C1NC(=O)N(c2cccc(Cl)c2)C(=O)/C1=C\c1ccc(Sc2nc3ccccc3[nH]2)o1 | 22.4µM* | -10.5% | i | i
COc1cc2nc(C#N)nc(N)c2cc1OC | x | x | -5.9% | -9.5%
Nc1nnc2c(n1)CCCC2 | 0.159µM* | -0.8% | x | x
CC1(OC(=O)CCc2ccccc2)C(=O)C=C2C=C(c3ccsc3)OC=C2C1=O (stereo unspecified) | 28.2µM* | -1.2% | x | x
O=C(Nc1ccc(F)cc1)Nc1cc(OCC(F)(F)F)cc(OCC(F)(F)F)c1 | -20.7% | 4.0% | u | 10µM*
